PubChem BioAssay (NCATS)
Values joined by “and” are separate entries in the source; they are usually repeats but may differ in a detail not shown here. Equal values may be shown once. Records with an inconclusive call do not appear. Active and inactive are the calls of the source. Calls follow the shape of the dose curve; as a rule, active = well fitted activation curve with a large enough effect; inconclusive = small, poorly fitted or top-dose-only effect; inactive = no such curve, though single readings can be large or run the other way.
Potency is read from the fitted curve at half-maximal effect.

Each compound was assayed against Cellular tumor antigen p53 (Homo sapiens) (UniProt P04637) (assay: Primary qHTS for small molecule compounds that upregulate eGFP-tagged delta133p53alpha (in N-terminal) cells. (AID 2060322; also: nearly all actives have a fitted effect of over 75% in size;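 as to activation: cells pre-induced with doxycycline then dosed without doxycycline; series mostly up to about 56 µM; 0% = DMSO vehicle and 100% = reference activator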)). Details: NCI-H358 eGFP-delta133p53alpha fluorescence, 24 h; activation: stronger effect = higher value.
Cellular tumor antigen p53 (Homo sapiens), sequence (P04637 whole entry, looked up): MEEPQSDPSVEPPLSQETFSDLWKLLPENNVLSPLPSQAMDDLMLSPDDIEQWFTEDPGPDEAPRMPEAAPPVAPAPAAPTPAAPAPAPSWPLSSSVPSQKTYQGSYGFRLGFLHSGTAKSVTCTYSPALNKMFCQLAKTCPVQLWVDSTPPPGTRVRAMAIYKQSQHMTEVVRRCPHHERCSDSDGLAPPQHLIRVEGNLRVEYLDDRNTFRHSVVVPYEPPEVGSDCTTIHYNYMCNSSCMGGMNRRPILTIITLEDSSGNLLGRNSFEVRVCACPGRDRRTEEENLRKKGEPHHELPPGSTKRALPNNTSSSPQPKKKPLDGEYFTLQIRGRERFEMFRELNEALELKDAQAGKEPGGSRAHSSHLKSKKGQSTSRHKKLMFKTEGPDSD
Text: Assay Development and Screening Technology
National Center for Advancing Translational Sciences (NCATS),
National Institute of Health (NIH), Rockville, Maryland
Cellular senescence (CS) is one of the hallmarks of aging and age-related diseases. Senescent cells are characterized by an irreversible growth arrest, an increase in senescence-associated beta-galactosidase (SA-beta-gal) activity and p16INK4a expression, an activation of the DNA damage response pathways, and the emergence of a senescence-associated secretory phenotype (SASP).
Delta133p53alpha, a human/primate-specific p53 protein isoform, delays or inhibits the induction of CS and SASP in various types of human cells, including progeria-derived fibroblasts, primary normal astrocytes, and CD8+ T lymphocytes. Induction of delta133p53alpha with small molecule compounds may provide therapeutic opportunities for inhibition of senescence/SASP-associated pathologies in progeria syndromes, astrocyte-mediated neuroprotection in neurodegenerative diseases, and possibly prevention and treatment of a wider range of senescence- and aging-associated diseases.
Here we report the development and validation of a cell-based quantitative high throughput screening (qHTS) assay in 1,536-well format. This qHTS assay uses the NCI-H358 cell line with doxycycline-inducible expression of enhanced green fluorescent protein (eGFP)-tagged delta133p53alpha, which allows efficient and highly quantitative measurement of the protein levels.
PROTOCOL TABLE (as described by Inglese J, Shamu CE and Guy RK. 2007)
SEQUENCE No. (e.g., 1, 2, 3, etc.); […] (e.g., Cells, Incubation, Reagent, etc.); VALUE; DESCRIPTION.
1; Cells; 4uL; 800 doxycycline treated cells / well in doxycycline-free media, 1536-well black, clear-bottom low base Aurora microplates.
2; Compounds; 23 nL; Kalypsis pin tool (Wako) equipped with 1536-well pin heads, 5-azacytidine positive control.
3; Incubation; 24 hr; 37C, 5% CO2; 95% relative humidity.
4; Aspiration; 1x; BioTek EL406 washer dispenser (Agilent).
5; Fixing; 3.5% paraformaldehyde, BioTek EL406 washer dispenser (Agilent).
6; Washing; 1x PBS; BioTek EL406 washer dispenser (Agilent).
7; Nuclei staining; 1:1000 dilution of Hoechst 33342 (Thermofisher), BioTek EL406 washer dispenser (Agilent).
8; Incubation; 20 min; in the dark at room temperature.
9; Washing; 2x, 1x PBS (ThermoFisher), BioTek EL406 washer dispenser (Agilent).
10; Reagent; 10 uL; 1x PBS per well, sealed with clear adhesive tape.
NOTES (numbers refer to sequence numbers above).
1. NCI-H358 cells expressing eGFP-tagged delta133p53alpha were grown in T75 culture flasks and treated with doxycycline for 24h, at 10 ng/ml for eGFP-D133p53a cells (N-terminal cell) and 100 ng/ml for D133p53a-eGFP cells (C-terminal cells). Cells were trypsinized, counted using a Counted 3 Automated Cell Counter (Thermo Fisher), and diluted to a concentration of 200,000 cells/ml. A Multidrop Combi Reagent Dispenser (ThermoFisher) was used to dispense 800 cells/well in […] of doxycycline-free media, into 1536-well black/clear bottom low base plates (AuroraMicroplates).
2. After plating cells, 23 nl of compound library, DMSO vehicle control or positive control (5-azacytidine) were transferred by Pin Tool (Wako). The plate map layout was the same for each plate: (column 1) non-doxycycline treated cells + DMSO vehicle control; (column 2) doxycycline treated cells + DMSO vehicle control baseline; (column 3) doxycycline treated cells + positive control 57.5 uM final concentration 5-azacytidine; (column 4) doxycycline treated cells + serial dilution of 5-azacytidine, 16-point 1:2 titration spanning 1.8 nM to […] final concentration; (columns 5-48) doxycycline treated cells + titration of library compounds.
3. Cells were incubated at 37 °C, 5 % CO2, 95% RH with breathable metal lid for 24h.
4-10. […] After two washes, 10 ul of 1X PBS (Thermo Fisher) was dispensed to each well. Clear adhesive plate seals (VWR) were applied and plates stored at 4 °C.
11. […]
For `COC1CC(=O)C23C(=O)NC(CC(C)C)C2C(C)=C(C)C(OO)C3/C=C(\C)CCC(O)C1O` (stereo not given), the activation was -4.58% (inactive). `OCCOc1ccccc1` was tested, and the activation was -20.9% (inactive). In the case of `O=C(O)COc1ccccc1`, the activation is reported as -28.8% (inactive). For `Cc1nc(-c2ccc(-c3ccc(C(=O)N4CCc5cc6c(cc54)C4(CCN(C)CC4)CO6)cc3)c(C)c2)no1`, the activation was -21.1% (inactive). For `CC[C@H]1/C=C\C=C/C[C@@H](C)[C@H](O)[C@@](C)(O)C(=O)[C@@H](C)[C@H](O)[C@@H](C)C(=O)[C@@H](C)[C@H](O)[C@@H](C)/C=C\C(=O)O[C@@H]2[C@H](C)[C@H](CC1)O[C@]1(CC[C@H](C)[C@H](C[C@@H](C)O)O1)[C@H]2C`, the activation was 26.3% (inactive). With `C=C1[C@@H](C)[C@H]2[C@H](Cc3ccccc3)NC(=O)[C@]23[C@H](OC(C)=O)/C=C/[C@](C)(O)C(=O)[C@@H](C)C/C=C/[C@H]3[C@@H]1O` the activation was -8.04% (inactive). With `N#Cc1ccccc1-c1cc(-c2ccccn2)cn(-c2ccccc2)c1=O` the activation was 10.5% (inactive). With `CN1CN(c2ccccc2)C2(CCN(CCCC(=O)c3ccc(F)cc3)CC2)C1=O` the activation was 23.7% (inactive). In the case of `C[N@@+]1(CC2CC2)CC[C@]23c4c5ccc(O)c4O[C@H]2C(=O)CC[C@@]3(O)[C@H]1C5`, the activation is reported as -5.67% (inactive). In the case of `CC[N+]1(CC)CCC(OC(=O)C(O)(c2ccccc2)c2ccccc2)C1` (stereo not given), the activation is reported as -15.3% (inactive). In the case of `O=C(O)CCCCCCNC1c2ccccc2CCc2ccccc21`, the activation is reported as 5.67% (inactive). In the case of `CN1C[C@@H](NS(=O)(=O)N(C)C)C[C@@H]2c3cccc4c3c(cn4C)C[C@H]21`, the activation is reported as 14.1% (inactive). With `CN1C(=O)NC(=O)C(C)(C2=CCCCC2)C1=O` (stereo not given) the activation was 3.35% (inactive). With `CC1=CC(=O)[C@@H](O)[C@@]2(C)C1C[C@H]1OC(=O)[C@H](O)[C@@]3(O)[C@@H](C)[C@@H](O)[C@H](O)C2[C@@]13C` (stereo not given in full) the Potency was 14.8 µM (active). In the case of `O=C(O)Cc1cnc[nH]1`, the activation is reported as -6.89% (inactive). In the case of `C#CCOC(C(=O)OCCN(C)C)(c1ccccc1)c1ccccc1`, the activation is reported as -6.21% (inactive). For `COP(=O)(OC)C(O)C(Cl)(Cl)Cl` (stereo not given), the activation was -2.51% (inactive). `CC(C)(C)C(O)C(Oc1ccc(Cl)cc1)n1cncn1` (stereo not given) was tested, and the activation was 10.7% (inactive). `CCOP(=S)(OCC)Oc1cc(C)nc(C(C)C)n1` was tested, and the activation was -8.37% (inactive). In the case of `C[C@]12Cc3cn4c(nc3C=C1CCC1C2CC[C@@]2(C)[C@H]1CC[C@@]2(O)C#N)nc1ccccc14` (stereo not given in full), the activation is reported as -9.64% (inactive). For `CC(C)(C)[C@]1(O)C[C@@H]2OC(=O)C[C@@]23C(=O)O[C@@H]2OC(=O)[C@@H](O)[C@]213`, the activation was -1.79% (inactive). With `CN1CCc2cccc(Cl)c2CC1` the activation was -13.1% (inactive). In the case of `Cc1sc2c(c1C)C(c1ccc(Cl)cc1)=NC(CC(N)=O)c1nnc(C)n1-2` (stereo not given), the activation is reported as -1.12% (inactive). For `CC(=O)N1N=C(c2ccc(N)cc2)c2cc3c(cc2C[C@H]1C)OCO3`, the activation was -0.955% (inactive). In the case of `c1ccc(C2(c3ccccc3)CC2C2=NCCN2)cc1` (stereo not given), the activation is reported as -13.2% (inactive). With `COC(=O)C1(C)CCC(O)C2(C)c3cc(O)c(C(C)C)cc3C(O)C(OC(C)=O)C12` (stereo not given) the activation was -2.68% (inactive). `COc1ccc2c(c1O)-c1cccc3c1[C@@H](C2)N(C)CC3` was tested, and the activation was -2.98% (inactive). `CC[C@@H](CO)NC(=O)[C@@H]1C=C2c3cccc4c3c(cn4C)C[C@H]2N(C)C1` was tested, and the activation was -3.95% (inactive) and -69.3% (inactive). With `c1ccc2c(c1)[I+]c1ccccc1-2` the activation was 35.2% (inactive). `CCC(C)C1NC(=O)C(C(C)=O)=C1O` (stereo not given) was tested, and the activation was 13% (inactive). `Cc1cccc(NC(=O)NC2N=C(c3ccccc3)c3ccccc3N(CC(=O)c3ccccc3C)C2=O)c1` (stereo not given) was tested, and the activation was -13.8% (inactive). In the case of `CC(=O)O[C@@H]1[C@@H](O)[C@H]2O[C@@H]3C=C(C)[C@@H](O)C[C@]3(CO)[C@]1(C)[C@]21CO1`, the Potency is reported as 1.48 µM (active). For `O=S(=O)(c1ccccc1F)N1CCOc2c(N3CCNCC3)cccc21`, the activation was 9.07% (inactive). In the case of `Nc1ccc([As](=O)(O)O)cc1`, the activation is reported as -5.02% (inactive). With `Cc1ccc(Cl)c(O)c1` the activation was 5.08% (inactive). With `CCN1C[C@]2(COC(=O)c3ccccc3N3C(=O)C[C@H](C)C3=O)CC[C@H](OC)[C@@]34[C@@H]5C[C@H]6[C@H](OC)[C@@H]5[C@](O)(C[C@@H]6OC)[C@](O)([C@@H](OC)[C@H]23)[C@@H]14` the activation was 10.3% (inactive). `CCCN1CCc2cc(O)cc3c2[C@H]1Cc1ccc(O)c(O)c1-3` was tested, and the activation was 23.3% (inactive). With `C[C@H](CCC(=O)O)C[C@H](C)C[C@H](C)C(=O)/C=C(\O)[C@H](C)C[C@H](C)C/C=C/[C@@H](C)[C@@H](O)[C@@H](C)[C@@H](O)C[C@@H]1CC[C@@](C)([C@H]2CC[C@@](C)([C@@H](C)O)O2)O1` the activation was -6.33% (inactive). In the case of `CN1CCCC1CCOC(c1cc2nccc(C(=O)O)c2[nH]1)c1ccccc1Cl` (stereo not given), the activation is reported as 4.33% (inactive). With `COCC1(CO)C(=O)C2CCN1CC2` (stereo not given) the activation was -22.4% (inactive).
